Shown is part of a subset that was picked to be rich in hits.
IL1B secr inh: qHTS for Inhibitors of Inflammasome Signaling: IL-1-beta AlphaLISA Primary Screen; 4.7% of 360,000 active; THP-1 LPS/ATP IL-1B secretion, AlphaLISA, 16 h; hits give low values; activity change, % at 57.5 µM; AID 743279, 2014; in the data active = activity change below about -50%; inconclusive = mostly about -30% to -49%
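Secreted IL-1B measured by AlphaLISA bead assay after 16 h compound exposure of THP-1 cells; compounds (final up to 57.5 uM) added 1 h before LPS (250 ng/mL) and ATP (1.25 mM) stimulation; lower signal means less secretion.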
12-LOX inh: Primary qHTS assay for inhibitors of human arachidonate 12S-lipoxygenase (ALOX12): Round 2. Polyunsaturated fatty acid lipoxygenase ALOX12 (Homo sapiens), P18054. purified 12hLO, xylenol orange hydroperoxide absorbance. Potency, µM (titrated, usually from 108 µM), for inactives: at the top dose activity change, negative = inhibition, hits mostly inhibitors. 1.1% of 580,000 active. AID 1671190, 2021; also: potency is read from the fitted curve at half-maximal effect
Target sequence (P18054 whole entry, looked up): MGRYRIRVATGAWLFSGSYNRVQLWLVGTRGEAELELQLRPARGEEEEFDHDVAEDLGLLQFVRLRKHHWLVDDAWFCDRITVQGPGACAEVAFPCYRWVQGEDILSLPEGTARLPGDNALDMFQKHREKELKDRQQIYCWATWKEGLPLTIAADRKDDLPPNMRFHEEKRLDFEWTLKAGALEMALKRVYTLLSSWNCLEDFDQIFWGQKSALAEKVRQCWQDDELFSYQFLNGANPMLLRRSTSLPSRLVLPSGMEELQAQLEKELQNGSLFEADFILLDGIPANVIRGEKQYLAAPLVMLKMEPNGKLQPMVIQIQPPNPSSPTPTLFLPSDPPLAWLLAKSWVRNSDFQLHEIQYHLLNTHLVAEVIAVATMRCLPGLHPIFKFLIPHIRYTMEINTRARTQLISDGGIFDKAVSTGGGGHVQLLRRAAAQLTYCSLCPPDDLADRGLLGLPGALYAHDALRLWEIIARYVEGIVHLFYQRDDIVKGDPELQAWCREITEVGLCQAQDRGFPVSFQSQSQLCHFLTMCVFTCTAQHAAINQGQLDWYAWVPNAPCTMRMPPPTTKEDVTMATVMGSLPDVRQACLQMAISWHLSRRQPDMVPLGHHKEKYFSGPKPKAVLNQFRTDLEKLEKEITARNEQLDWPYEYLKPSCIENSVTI
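Purified human 12hLO (150 nM final) in 25 mM Hepes, 0.01% Triton X-100, pH 7.0 was preincubated 15 min at room temperature with compound. Then 40 uM arachidonic acid was added, 30 min. Hydroperoxide was read by Fe-XO absorbance ratio 573/405 nm.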
DT40 TDP1 CPT: qHTS for Inhibitors of human tyrosyl-DNA phosphodiesterase 1 (TDP1): qHTS in cells in presence of CPT; chicken DT40 Tdp1-/-;hTDP1 cells + 20 nM CPT, ATP luminescence, 48 h; Potency, µM (top dose mostly 46.2 µM), without a hit: at the highest dose activity change, negative = growth inhibition, actives largely listed as inhibitors; 12% of 420,000 active; also: potency is read from the fitted curve at half-maximal effect; nearly all actives have a fitted effect of over 55% in size
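Chicken DT40 Tdp1-/- cells complemented with human TDP1, 400 cells/well, exposed to compounds plus 20 nM camptothecin for at least 48 h at 37 C; viability read as ATP content by CellTiter-Glo luminescence.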
TDP1 cell noCPT: qHTS for Inhibitors of human tyrosyl-DNA phosphodiesterase 1 (TDP1): qHTS in cells in absence of CPT | DT40 Tdp1-/- hTDP1 cells, no CPT, ATP luminescence, 48 h | Potency, µM (series often up to 46.2 µM), for the others: at the highest dose activity change, negative = growth inhibition, usual class: inhibitors | 15% of 420,000 active | AID 686978, 2013; also: potency is read from the fitted curve at half-maximal effect; nearly all actives have a fitted effect of over 55% in size
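Stably hTDP1-transfected Tdp1-null chicken DT40 cells were treated with library compounds minus camptothecin and grown for at least 48 hr at 37 °C, after which cellular ATP was quantified by luminescence.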
HT1080NT lethal: qHTS for induction of synthetic lethality in tumor cells producing 2HG: qHTS for the HT-1080-NT fibrosarcoma cell line | AID 686970, 2013 | HT-1080-NT fibrosarcoma viability, CellTiter-Glo ATP luminescence, 48 h | Potency, µM (series often up to 46.1 µM), without a hit: at the highest dose activity, negative = less viability, usual class: cytotoxic | 1.6% of 360,000 active;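 also: NT is the 2HG producing partner of a matched IDH1 knockdown line; potency is read from the fitted curve at half-maximal effect; 0% = DMSO-treated cells and -100% = media-only wells without cells; nearly all actives have a fitted effect of over 55% in size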
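HT-1080-NT fibrosarcoma cells (2HG-overproducing), 750 cells/well in RPMI with 5% FBS, dosed after 2 h and incubated 48 h at 37C. CellTiter-Glo luminescence normalized to DMSO and no-cell wells; concentration-response curves fitted and classed.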
HT1080 IDH1KD tx: qHTS for induction of synthetic lethality in tumor cells producing 2HG: qHTS for the HT-1080-IDH1KD cell line | HT-1080 IDH1 knockdown viability, ATP luminescence, 48 h | Potency, µM (highest dose often 46.1 µM), for inactives: at the top dose activity, negative = toxicity, hits mostly cytotoxic | 2% of 360,000 active;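 also: potency is read from the fitted curve at half-maximal effect; 0% = DMSO wells and -100% = cell-free medium wells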
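Luminescent ATP read-out (CellTiter-Glo, 10 min at room temperature) after 48 h compound exposure at 37 °C gave viability of IDH1-knockdown HT-1080 cells. Activity was normalised to DMSO and cell-free wells, then fitted as concentration-response curves.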
* marks the source's active call; other numbers are inactive results; u = inconclusive; x = no result given; ! = repeats disagree; [ ] = remark or other dose. Unless noted, calls follow the shape of the dose curve; as a rule, active = well fitted curve in the direction sought with a large enough effect; inconclusive = small, poorly fitted or top-dose-only effect, or another doubt; inactive = no such curve, though single readings can be large; an effect the other way counts as inactive or inconclusive. Unless noted, % is scaled to controls: 0 for no effect and ±100 for the full control effect.

SMILES | IL1B secr inh | 12-LOX inh | DT40 TDP1 CPT | TDP1 cell noCPT | HT1080NT lethal | HT1080 IDH1KD tx
COc1ccc(CNC(=O)c2ccc(CS(=O)(=O)c3ccc(Br)cc3)o2)cc1 | -21.8 | u | 23.1µM* | 23.1µM*! | -0.1% | 4.9%
Cc1noc([C@@H]2CN(C(=O)COc3ccccc3)C[C@H]2CO)n1 | x | 28.5% | x | x | x | x
COc1ccc2sc(-c3ccc(S(C)(=O)=O)cc3)c(-c3ccc(SC)cc3)c2c1 | -9.8 | -2.9% | 25.9µM* | u | 0.0% | -3.2%
COc1ccc(S(=O)(=O)Nc2cccc(-c3ccc(N4CCCCCC4)nn3)c2)c(OC)c1 | -22.5 | 4.8% | u | 29.1µM* | -24.5% | -3.0%
O=C(NCc1ccccc1)c1cc(-c2ccccn2)nc2ccccc12 | x | -2.5% | x | x | x | x
COc1cc(OCc2ccc(C)cc2)ccc1CNC[C@H]1O[C@@H](n2cnc(C(N)=O)n2)[C@H](O)[C@@H]1O | -0.3 | -1.6% | 2.9% | -0.3% | 1.5% | 5.4%
O[C@H]1CC[C@@H](Cc2cc(COc3ccccc3)on2)O[C@@H]1CNCc1cccc(Cl)c1 | x | 24.4% | x | x | x | x
C[C@]12CCC(O)CC1CCC1C2CC[C@]2(C)C(c3cc(C(F)(F)F)n[nH]3)CCC12 (stereo partly specified) | 19.9 | -0.7% | u | 13µM* | 0.1% | 0.4%
CC(C)N(Cc1ccccc1)C(=O)c1cc2ccc3cccnc3c2[nH]1 | x | 10.5% | 16.4µM* | 18.4µM* | x | x
NC(=O)[C@@H](Cc1ccccc1)NC(=O)[C@@]1(O)C[C@@H](O)[C@H](O)[C@@H](NC(=O)c2ccco2)C1 | x | -12.1%[176 µM] | x | x | x | x
O=c1c(CCc2ccccc2)nc2cnc(N3CCNCC3)nc2n1Cc1ccc(F)cc1 | x | 0.0% | 1.03µM* | u | x | x
COc1ccccc1-c1nnc(C2CCN(C(=O)c3ccccc3C)CC2)o1 | x | 1.5% | u | -17.2% | x | x
COc1ccc(NC(=O)Cc2ccc(-c3ccccc3)cc2)cn1 | 36.7 | -3.8% | 13µM* | 11.6µM* | 9.2µM* | 23.1µM*
COc1cc(C(O)c2nc(-c3cc4ccccc4o3)cs2)ccc1F (stereo unspecified) | -5.8 | u | 20.6µM* | 23.1µM* | u | u
C[C@@]12CCC=C[C@H]1[C@H](c1ccc(C(F)(F)F)cc1)N(Cc1ccccc1)C2=O | 41.0 | u | u | 16.4µM* | -4.1% | -2.0%
CC(CNC(=O)CCCn1c(=O)c2cccn2c2ccc(F)cc21)c1ccccc1 (stereo unspecified) | x | -11.7% | u | u | x | x
O=[N+]([O-])c1cc(C(F)(F)F)ccc1NC1CCN(Cc2ccccc2)C1 (stereo unspecified) | u | u | u | -19.6% | -0.3% | -20.2%
O=C1C(=C2CCCCC2)SC(=S)N1Cc1ccco1 | 10.9 | u | u | 16.4µM* | -1.8% | u
COC(=O)c1cc(S(=O)(=O)N2CCC(c3cc(OC)ccc3OC)C2)c[nH]1 (stereo unspecified) | -5.2 | -6.4% | 13µM* | u | -17.7% | -13.3%
CCC(=O)Nc1nnc(SCC(=O)Nc2ccc3c(c2)OCO3)s1 | 2.7 | -4.8% | u | u | -23.7% | -19.8%
COC(=O)c1cc(=O)n(Cc2cccs2)c(=Nc2ccccc2)s1 | -1.2 | -14.4% | -12.0% | -27.1% | -22.1% | -5.4%
CC1CCc2nc(NC(=O)CSc3nc4ccccc4o3)sc2C1 (stereo unspecified) | 8.1 | 3.0% | u | 18.4µM* | u | u
COc1cccc(C(c2nnnn2Cc2ccccc2)N2CCN(C(=O)c3ccco3)CC2)c1OC (stereo unspecified) | -12.4 | u | u | 23.1µM* | -10.8% | -14.1%
Cc1[nH]c2ccc(C(=O)N(C)C3CCS(=O)(=O)C3)cc2c1C (stereo unspecified) | x | 31.1% | x | x | x | x
CCN1CCN(CCC(=O)Nc2cccc(OC)c2)CC1 | -11.6 | 0.0% | -27.5% | 5.5% | 2.0% | -0.9%
SMILES | IL1B secr inh | 12-LOX inh | DT40 TDP1 CPT | TDP1 cell noCPT | HT1080NT lethal | HT1080 IDH1KD tx
CC(C)CN(C(=O)COc1ccccc1C(=O)NCc1ccccc1)C1CCS(=O)(=O)C1 (stereo unspecified) | -23.2 | 2.5% | -22.0% | -29.3% | 3.2% | -1.2%
O=C(CCS(=O)(=O)c1ccccc1)N(Cc1cccnc1)c1nc2c(Cl)cccc2s1 | x | 2.4% | 5.17µM* | 5.17µM* | x | x
CC(=O)c1cccc(OCC(=O)c2cc(C)n(-c3cc(C)on3)c2C)c1 | -16.7 | 0.0% | 17.8µM* | 17.8µM* | -15.9% | -29.9%
Fc1ccccc1NC(=S)NN(Cc1ccccc1)c1ccccc1 | 2.6 | -4.8% | u | u | 11.2µM* | u
Cc1ccc(C)c(S(=O)(=O)Nc2cc(SCC(=O)O)c(O)c3ccccc23)c1 | -98.5* | x | 5.8µM* | 6.51µM* | 23.1µM* | 18.4µM*
Cc1ccc(-c2c(C(=O)N/N=C/c3c[nH]c4ccccc34)nnn2-c2nonc2N)cc1 | -24.5 | 7.8% | u | 16.4µM* | 3.6% | -6.5%
Cc1ccc(N(CC(=O)NCCSCc2ccco2)S(=O)(=O)c2ccc(F)cc2)cc1 | -23.2 | -10.1% | 25.9µM* | 23.1µM* | -5.3% | -2.6%
Cc1cc(C(=O)NC2CCCCC2)c(C)n1-c1ccc(F)cc1 | -82.9* | 4.8% | u | u | 0.0% | -2.6%
Cn1c(=O)c2c(nc(CN3CCc4ccccc4C3)n2CC(=O)c2ccccc2)n(C)c1=O | 10.2 | -2.8% | 18.4µM* | 25.9µM* | u | u
CCOc1ccccc1Nc1nc(-c2sc(NC(=O)CC)nc2C)cs1 | x | -24.1% | x | x | x | x
Cc1ccn2c(Cc3ccccc3)c(-c3ccc(Br)cc3)nc2c1 | 45.6 | u | 20.6µM* | u | -3.6% | -13.8%
NC(=O)c1cccc(-c2ccnc3c2CC(C(=O)NCc2cccc(Cl)c2)O3)c1 (stereo unspecified) | 0.0 | -5.5% | 16.4µM* | 14.6µM* | u | 9.2µM*
O=C(NC1CC(=O)N(Cc2cccc(F)c2)C1)c1ccccn1 (stereo unspecified) | x | 28.4% | x | x | x | x
CC1=C(C(=O)Nc2cc(C(=O)N3CCN(c4ccc(Cl)cc4)CC3)ccc2C)SCCO1 | -29.2 | 3.6% | 18.4µM* | 14.6µM* | -6.8% | -17.1%
CN(C)C(=S)Nn1c(-c2ccccc2)nc2ccccc2c1=O | 5.1 | 5.0% | -5.2% | -23.3% | 21.5% | 25.4%
CCN(CC)Cc1c(O)c(Cl)cc2c(C)c(C)c(=O)oc12 | 11.3 | -28.2% | -12.6% | 3.0% | 2.1% | 0.6%
